Inconclusive results are not listed. Entries that show only a call come without a potency. The source made the active and inactive calls. The call rests on the fitted dose curve; in most records, active means well fitted cell-killing curve with a large enough effect; inconclusive means small, poorly fitted or top-dose-only effect, or effect the other way; inactive means no such curve, though single readings can be large or run the other way.
Potency means the concentration at half of the fitted maximal effect.

The assay in a line: Quantitative High-Throughput drug screen in 47 multiple myeloma cell lines against the NCATS MIPE library collection: KMS11_JCRBsus cell viability assay (AID 1919873). Further: nearly all actives have a fitted effect of over 50% in size. The following applies: KMS11 myeloma viability, CellTiter-Glo ATP luminescence, 48 h; series mostly up to 45.8 µM. The method in brief: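 qHTS format: cells plated (500/well), pin-dosed with MIPE 4.0 compounds, kept 48 h at 37 °C. Readout was CellTiter-Glo luminescence, median RLU.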
For orientation: In ATP-based viability assays light output follows the ATP content of the culture.
As to `c1cnc2cc3c(cc2n1)C1CNCC3C1`, the Potency result was “inactive”. `CN(C)C(=O)COC(=O)Cc1ccc(OC(=O)c2ccc(N=C(N)N)cc2)cc1`: the Potency entry is “inactive”. The same measure for `CCN(CCO)CCCC(C)Nc1ccnc2cc(Cl)ccc12` (stereo unspecified): “inactive”. Regarding `COc1cc(OC)c(C(=O)CCCN2CCCC2)c(OC)c1`, the Potency entry is “inactive”. Turning to `CN(c1nccc(=O)[nH]1)C1CCN(c2nc3ccccc3n2Cc2ccc(F)cc2)CC1`, the Potency result is “inactive”. `C[C@]12CCC(=O)C=C1CC[C@@H]1[C@H]2[C@@H](O)C[C@@]2(C)[C@H]1CC[C@]2(O)C(=O)CO`: the Potency was 0.187 µM (active). Regarding `Cc1nc(Nc2ncc(C(=O)Nc3c(C)cccc3Cl)s2)cc(N2CCN(CCO)CC2)n1`, the Potency is 14.8 µM (active).

Turning to `Clc1ccc(C(Cn2ccnc2)OCc2ccsc2Cl)c(Cl)c1` (stereo unspecified), the Potency is 13.2 µM (active). On to `CC1=C(C(=O)O)N2C(=O)[C@@H](NC(=O)[C@H](N)C3=CCC=CC3)[C@H]2SC1`, for which the Potency result was “inactive”.

Consider `CC(C)Oc1ccc2c(=O)c(-c3ccccc3)coc2c1`, for which the Potency entry was “inactive”.

Consider `CC1(C)CCC(C)(C)c2cc(NC(=O)c3ccc(C(=O)O)cc3)ccc21`, for which the Potency was 4.18 µM (active).

Turning to `CCOC(=O)C1=C(O)C(=O)N(Cc2ccccc2)C1`, the Potency entry is “inactive”.

In the case of `CCC1=C(C)CN(C(=O)NCCc2ccc(S(=O)(=O)NC(=O)NC3CCC(C)CC3)cc2)C1=O` (stereo unspecified), the Potency entry was “inactive”. `CC(C)[N+]1(C)[C@@H]2CC[C@H]1CC(OC(=O)C(CO)c1ccccc1)C2` (stereo partly specified): the Potency was 7.43 µM (active). With `O=C(NOCC1CC1)c1ccc(F)c(F)c1Nc1ccc(I)cc1Cl`, the Potency was 20.9 µM (active). The same measure for `CCCS(=O)c1ccc2nc(NC(=O)OC)[nH]c2c1` (stereo unspecified): 18.7 µM (active).

Source of the values: PubChem BioAssay (NCATS).
